The source of these data is paper PMC5540273 (PLoS ONE, 2017).

SMILES strings stand for the structures.
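Further: KINOMEscan kinase panel screen.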

In the assay the test system is STK39. The conditions noted are these: concentration: 1 μM, replicates: in singlicate; n = 1.
`O=C(Nc1n[nH]c2nc(-c3nccs3)c(Br)cc12)C1CCCC1` [SB-742609]: the “%Inh” value turned out to be 21%. The figure for `CC1=C(C(=O)Nc2cc3cn[nH]c3cc2F)C(c2ccc(C(F)(F)F)cc2)CC(=O)N1` (stereo not drawn) [GSK429286] is 20%; for `Cl.O=C(Nc1cccc(-c2nn3ncccc3c2-c2ccnc(Nc3cccnc3)n2)c1)c1c(F)cccc1F` [GSK312879] it is 17%; for `Cc1ccc(NC(=O)Nc2cccc(Cl)c2)cc1-c1ccc(C(=O)Nc2ccncc2)cc1` [GSK1398468] it is 0%. The figure for `CC(=O)Nc1nc2cnc(Nc3cc(NC(=O)c4cccc(CCC#N)c4)ccc3C)nc2s1` is 0%; for `COc1cccc(NC(=O)NC2CCN(c3ccnc(Nc4ccc(F)cc4)n3)C2)c1` (stereo not drawn) [GSK1379721] it is 9%.

As for `CS(=O)(=O)c1ccc(-c2nc3n(c2-c2ccncc2)CCC3)cc1` [SKF-105942], the “%Inh” value came out at 0%. The figure for `CCCc1ccc(S(=O)(=O)NC2CCN(c3ccnc(Nc4ccc(F)cc4)n3)C2)cc1` (stereo not drawn) [GSK1379715] is 13%; for `O=S(=O)(c1ccc(-c2ccnc3[nH]ccc23)cc1)N1CCCC1` [GSK846226] it is 0%; for `Cc1ccc(NC(=O)Nc2cc(C(C)(C)C)nn2-c2ccccc2)cc1` [GSK1014915] it is 2%. As for `CN(C)CCN(C)C(=O)c1cc(-c2ccncc2)c(-c2ccc(Cl)c(O)c2)o1.Cl.Cl` [SB-710397], the “%Inh” value is 33%. The figure for `O=C(O)COc1ncnc2cc(-c3ccc4[nH]ncc4c3)sc12` is 0%; for `Cc1cccc(-c2nc(C)cc(Nc3ccncc3)n2)n1` [GSK257997] it is 0%; for `O=C(Nc1n[nH]c2nc(-c3nccs3)c(Br)cc12)C1CC1` [SB-742251] it is 21%. The figure for `Nc1nc(-c2nccs2)c(-c2ccnc3ccccc23)s1` [GW693542] is 10%; for `CC(C)(C)c1ccc(C(=O)Nc2cn3cc(-c4cccnc4)ccc3n2)cc1` it is 0%. The figure for `Cn1ccc2ncnc(Oc3ccc(NC(=O)Nc4ccccc4)cc3)c21` is 0%; for `Cl.c1ccc(-c2n[nH]cc2-c2ccnc(-c3ccc(CN4CCOCC4)cc3)c2)nc1` [GW776245] it is 0%; for `COc1cc2ncn(-c3cc(OCC4CCCO4)c(C(N)=O)s3)c2cc1OC` (stereo not drawn) [GSK204607] it is 0%. Turning to `COc1ccc(C2=C(Nc3cccc(C(=O)O)c3)C(=O)NC2=O)cc1` [SB-390765], the “%Inh” value is recorded as 0%.

For `Fc1cc(Cl)ccc1Nc1ccnc2cc(-c3ccc(CN4CCCCC4)o3)ccc12` [GW560116], the “%Inh” value is recorded as 0%. `O=c1cc(N2CCOCC2)nc2n(Cc3cccc(Cl)c3Cl)ccn12` [GSK2286295]: the “%Inh” value turned out to be 0%.

On to `O=C(Nc1ccccc1)Nc1cccc(Oc2ccc3nccn3n2)c1`, for which the “%Inh” value is recorded as 0%.

Turning to `Nc1ncnc2[nH]c(-c3ccccc3)nc12` [AH5015], the “%Inh” value worked out at 0%. Take `Cc1cccc(-c2nc(-c3ccc(S(C)(=O)=O)cc3)sc2-c2ccnc(NCCc3ccccc3)c2)c1`: the “%Inh” value stood at 1%.

With `O=C(Nc1n[nH]c2cc(-c3cccc(F)c3F)ccc12)C1CC1` [SB-733894], the “%Inh” value was determined as 0%. On to `CN1C(=O)C(Nc2ccc(Cl)c(C(=O)O)c2)=C(c2ccc(Cl)cc2)C1=O` [SB-404290], for which the “%Inh” value was found to be 0%.

As for `Cn1cncc1-c1ccc2ncnc(Nc3ccc(OCc4ccccc4)cc3)c2c1` [GW320571], the “%Inh” value was found to be 7%.

With `Cn1ccc2ncnc(Oc3cccc(C(=O)Nc4ccccc4)c3)c21`, the “%Inh” value stood at 0%. In the case of `Fc1cc(Cl)ccc1Nc1ccnc2cc(I)ccc12` [GW551191] it was 15%. In the case of `COc1cc2ncnc(Nc3ccc4nc(-c5ccccc5)[nH]c4c3)c2cc1OC.Cl` [GW282450] it was 0%. In the case of `COc1cccc(-c2cc(-c3c[nH]nc3-c3ccccn3)ccn2)c1` [GW680338] it was 13%; in that of `COc1ccc(CNC(=O)NC2CCN(c3ccnc(Nc4cc(OC)c(OC)c(OC)c4)n3)C2)cc1` (stereo not drawn) [GSK1379748], 1%.
